A selection: hits, their analogues and other compounds. The true share with any hit is near 14%.
HCMV antiviral: human cytomegalovirus inhibition | HFF cells, HCMV-luciferase reporter, 72 h; hits give low values | actives 4.5% (n = 410,000) | activity change, negative = inhibition, % at 57.5 µM; in the data active = activity change below about -60%; inconclusive = no clear call, values can overlap the other calls; inactive = above about -39%
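Steps: HFFs plated, 16 h 37C; compounds added; HCMV-luciferase added to MOI 1 PFU/cell; 72 h 37C; OneGlo reagent, 5 min room temperature; luminescence read, normalized to controls.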
Sm TGR block: blocks Schistosoma mansoni thioredoxin glutathione reductase; purified TGR, DTNB reduction, TNB absorbance 405 nm; Potency, µM (doses to about 114 µM), inactives show at the highest dose activity change, negative = inhibition, actives largely listed as inhibitors; actives 3% (n = 360,000); note: potency is the fitted concentration of half-maximal effect; nearly all actives have a fitted effect of over 60% in size
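First, TGR (20 nM dispensed) and NADPH were mixed with compound. Second, a 15 min room-temperature incubation followed. Third, further NADPH and then DTNB were added to start the reaction. Finally, TNB absorbance was monitored kinetically.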
Giardia FBPA inh: Giardia lamblia aldolase inhibition | A8B2U2 | purified Giardia FBPA | Potency, µM (highest dose often 59.6 µM), inactives show top-dose activity, negative = inhibition, hits mostly inhibitors | actives 0.71% (n = 290,000) | AID 2451; note: potency is the fitted concentration of half-maximal effect; nearly all actives have a fitted effect of over 55% in size
Target sequence (A8B2U2 whole entry, looked up): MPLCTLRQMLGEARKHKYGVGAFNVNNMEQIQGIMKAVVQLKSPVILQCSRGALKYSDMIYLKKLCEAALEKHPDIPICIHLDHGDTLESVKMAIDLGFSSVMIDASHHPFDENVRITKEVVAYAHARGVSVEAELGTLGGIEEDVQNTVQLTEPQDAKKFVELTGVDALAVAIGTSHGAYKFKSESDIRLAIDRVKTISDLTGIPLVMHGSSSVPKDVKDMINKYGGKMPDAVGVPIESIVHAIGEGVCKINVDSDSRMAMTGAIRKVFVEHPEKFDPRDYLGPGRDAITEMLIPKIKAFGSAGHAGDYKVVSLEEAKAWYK
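40 nM FBPA preincubated 10 min at RT with compound (up to 57.5 uM final), then substrate plus GAPDH/TPI/NAD/arsenate coupling and diaphorase/resazurin added. Fluorescence read after 20 min at RT, 525/598 nm.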
Pf growth 48h: inhibits P. falciparum growth in the first generation, 48 h; Potency, µM (highest dose often 28.7 µM), inactives show top-dose activity change, negative = inhibition, actives largely listed as inhibitors; P. falciparum luciferase growth in erythrocytes, 48 h; AID 504832; actives 5.9% (n = 310,000); note: potency is the fitted concentration of half-maximal effect
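Luciferase-expressing P. falciparum in infected erythrocytes (2% hematocrit, 0.1% parasitemia final) in RPMI 1640/0.5% Albumax were exposed to compound for 48 hours at 37 C, 5% CO2; growth read as luminescence.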
Pf growth 96h: P. falciparum growth inhibition at 96 hour, primary screen for plastid delayed-death inhibitors | actives 6.9% (n = 320,000) | P. falciparum luciferase reporter growth, 96 h | Potency, µM (series often up to 28.7 µM), without a hit: top-dose activity change, negative = inhibition, usual class: inhibitors; note: potency is the fitted concentration of half-maximal effect
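Two parasite generations (96 h, 37 C, 5% CO2) of compound exposure in infected erythrocytes (0.05% parasitemia, 2% hematocrit). Luciferase-reporter P. falciparum; decreased luminescence indicates inhibited growth, aimed at apicoplast-acting delayed death.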
* marks the source's active call; other numbers are inactive results; ? = inconclusive; . = no result shown; [ ] = dose if it differs, or a comment. Unless noted, calls come from the whole dose curve; as a rule, active = well fitted curve in the direction sought with a large enough effect; inconclusive = small, poorly fitted or top-dose-only effect, or another doubt; inactive = no such curve, though single readings can be large; an effect the other way counts as inactive or inconclusive. % is set by controls: 0 for no effect and ±100 for the full control effect.

SMILES	HCMV antiviral	Sm TGR block	Giardia FBPA inh	Pf growth 48h	Pf growth 96h
O=C(Nc1c2c(nn1-c1ccccc1)CS(=O)(=O)C2)c1ccccc1Br	-0.8	-11.7%	.	6.6%	13.8%
O=C(Nc1ccccc1)c1ccc(S(=O)(=O)NCc2ccco2)cc1	-5.4	?	1.7%	-1.0%	1.4%
Cc1ccc(-n2cnc3cc(C(=O)NCc4ccc(F)cc4)ccc32)c(C)c1	-20.2	4.5%	.	.	.
CC1CCCCN1C(=O)c1ccc(C(=O)Nc2ccc(F)cc2)cc1 (centres undefined)	?	-11.6%	.	?	?
COc1cnc(-c2ccccn2)nc1N(C)C	-98.8*	-2.6%	?	4.15µM*	2.33µM*
O=C(/C=C/c1ccco1)N1CCC(Cc2ccccc2)CC1	30.7	20µM*	-3.4%	?	12.3%[5.75 µM]
CCC(=O)Nc1c(C)ccc2nsnc12	92.2	9.4%[11.4 µM]	6.1%	.	-2.9%
Cc1ccc(-c2cc(C(=O)NC3=NCCS3)c3cc(Br)ccc3n2)o1	.	2.82µM*	10.8%	9.28µM*	-7.2%
O=C(CN1CCCCC1)Nc1cccc(Cl)c1Cl	0.9	4.6%	0.7%	23.3%	.
COc1ccc(CC(=O)N(Cc2ccccc2)c2ccc(C)cc2)cc1S(=O)(=O)N1CCOCC1	?	-10.9%	.	?	13.1µM*
O=C(Nc1ccc(Cl)cc1)N1CCC(CO)(Cc2ccccc2)CC1	-19.8	-10.0%	-2.6%	-9.1%	2.62µM*
CCC1(C)Cc2nc3[nH]c(=S)n(-c4ccccc4C)c(=O)c3cc2CO1 (centres undefined)	?	13.0%	-8.0%	-18.2%	-5.4%
Cc1nn2c(N3CCN(c4ccccn4)CC3)cc(C(C)C)nc2c1-c1ccccc1	?	1.8%	4.4%	3.29µM*	?
CCOc1ccc(CCNC(=O)c2ccc3c(=O)[nH]c4c(C(=O)NC(C)C)sc(=S)n4c3c2)cc1	-23.9	-2.5%	.	?	3.29µM*
O=C(Nc1ccc(OC(=O)N2CCCC2)cc1)N1CCOCC1	10.5	-0.2%	-4.5%	1.5%	11.3%
COc1ccc(N2CCC(CNC(=S)Nc3ccc(C)cc3C)C2)cc1 (centres undefined)	-18.2	-1.8%	?	8.28µM*	?
Cn1c2c(c(=O)n(C)c1=O)C1(C(=O)Nc3ccccc31)C(C#N)=C(N)O2 (centres undefined)	25.0	?	?	10.4µM*	8.28µM*
Nc1nonc1-n1nnc(C(=O)N/N=C/c2cccc(F)c2)c1-c1ccc2c(c1)OCO2	0.0	1.9%	.	0.117µM*	0.0657µM*
c1ccc2c(c1)ncn2-c1ncnc2sc3c(c12)CCCC3	-63.7*	11.5%	.	18.7%	-0.8%
CCOc1ccc(CNC(=O)c2ccc(Sc3ccc(Cl)cc3)c(NC(C)=O)c2)cc1OC	1.8	-3.8%	16.1%	-8.7%	-8.6%
CCOC(=O)c1cnc2c(C)cccc2c1NCc1ccco1	-39.2	-35.2%	-11.0%	?	?
Cc1ccc(C(=O)Cn2c(=N)n(N)c3ccccc32)cc1	39.0	10.0%	-4.6%	56.9%	292.6%
CCN(CC(=O)Nc1sc2c(c1C#N)CCC(C)C2)Cc1nc2ccccc2c(=O)[nH]1 (centres undefined)	-39.5	0.5%	-20.0%	?	?
COc1ccc(OC)c(CNc2ccc([N+](=O)[O-])cc2C)c1	-91.3*	3.2%	-11.1%	?	44.9%
Cn1nc(C(F)(F)F)c(-c2cccc(C(F)(F)F)c2)c1NC(=O)c1cccnc1	-78.4*	0.8%	1.4%	?	?
SMILES	HCMV antiviral	Sm TGR block	Giardia FBPA inh	Pf growth 48h	Pf growth 96h
CN(C)C(=O)[C@H]1C[C@@H]1[C@H](NC(=O)OCc1ccccc1)c1ccccc1	.	.	7.3%	.	.
CCOC(=O)N1CCC(N2C(=O)c3ccc(C(=O)NCc4ccco4)cc3C2=O)CC1	14.4	?	8.4%	13.4%	11.7µM*
Cc1c(-c2cccc(Cl)c2)nc2ccccc2c1C(=O)OCC(=O)Nc1ccc2c(c1)OCO2	?	-2.6%	-7.6%	?	2.08µM*
O=C(C1CCC1)N1CCCc2cc(S(=O)(=O)N3CCN(c4cccc(Cl)c4)CC3)ccc21	-9.3	5.4%	.	.	.
COc1ccc(NC(=O)CCCS(=O)(=O)c2nc(-c3ccccc3OC)cc(C(F)(F)F)n2)c(OC)c1	13.7	-12.9%	.	.	.
CC1Cn2c(nnc2-c2cccc(Cl)c2)S1 (centres undefined)	-3.7	6.3%	2.5%	7.2%	?
COc1ccc(C(=O)c2sc(Nc3ccccc3F)nc2N)cc1	100.3	-13.8%	4.8%	.	6.5%
FC(F)(F)c1ccc(Cl)c(N/N=C/c2ccc(N3CCOCC3)s2)c1	-25.7	-2.6%	-7.2%	?	7.38µM*
O=C(CCCSc1ccccc1)Nc1nc(-c2ccccn2)cs1	-0.7	-5.7%	6.4%	.	7.38µM*
O=C(Nc1ccccc1OC(F)F)c1ccc(-n2cncn2)c([N+](=O)[O-])c1	-9.7	-0.3%	.	?	-3.3%
CCOc1ccccc1CN1CCC(Oc2ccc(C(=O)NCc3ccccn3)cc2)CC1	6.5	-22.8%	9.3%	10.4µM*	?
CC(=O)N/C(=N/c1nc(C)cc(C)n1)Nc1cc(C)cc(C)c1	-18.9	4.7%	-3.9%	.	?
O=C(CSc1nnc2c(n1)[nH]c1ccc(F)cc12)N1CCOCC1	-6.2	56.1%	0.1%	2.9%	9.8%
Cc1cc(C)cc(-n2nnc(C(=O)NCc3ccc(Cl)cc3)c2N)c1	-34.2	3.2%	-2.8%	?	-19.2%
CC(C)n1nc(C(=O)OCC(=O)c2c[nH]c3ccccc23)c2ccccc2c1=O	30.7	-0.2%	-2.5%	.	6.57µM*
Cc1ccc(-c2nc3sc4c(N)ncnc4c3c3c2CCCC3)cc1	11.4	-26.6%	-1.8%	46.7%	116.7%
Cc1ccc(N(Cc2ccccc2)C(=O)Cc2ccc(S(=O)(=O)N3CCOCC3)s2)cc1	-26.1	3.0%	.	13.1µM*	?
COc1ccc(NC(=O)CN(C)C(=O)CN2C(=O)c3ccc([N+](=O)[O-])cc3C2=O)cc1	8.6	-9.1%	.	104.9%	34.5%
Cc1cc(C)cc(NC(=O)Cn2cc3c(n2)CCCCC3)c1	.	0.6%	14.8%	.	?
FC(F)(F)c1cnc(C(c2ccccn2)c2ncn[nH]2)c(Cl)c1 (centres undefined)	-12.1	-0.6%	?	11.7µM*	?
COc1ccc(C(=O)Nc2ccc3oc(-c4cc(Cl)ccc4Cl)nc3c2)cc1Br	-3.0	-3.6%	.	.	.
CCCCC[C@@H](C)N1C[C@H](COCc2ccccc2)Oc2cc(N3CC[C@@H](N(C)C)C3)ccc2S1(=O)=O	-101.7*	.	.	.	.
CCOc1ccccc1NS(=O)(=O)N(C)C	12.8	2.1%	-26.8%	.	13.1µM*
NC(=O)N/N=C/c1ccc(-c2cccc(C(F)(F)F)c2)o1	26.1	-4.6%	0.1%	33.7%	74.3%
O=[N+]([O-])c1cnc(Sc2ccncn2)s1	-99.3*	0.316µM*	-5.5%	30.9%	0.0%
COc1cc(C2NC(=O)NC(O)(C(F)(F)F)C2C(=O)c2cccs2)ccc1O (centres undefined)	24.1	?	3.5%	0.0%	13.1µM*
O=C(COc1ccc([N+](=O)[O-])cc1)NCc1ccncc1	-30.1	5.4%	0.1%	6.5%	?
COc1ccccc1CN1C(=O)C(C)ON=C1c1ccccc1F (centres undefined)	-80.4*	.	.	.	.

High-throughput results from PubChem BioAssay.
